{"source": "PubChem BioAssay (NCATS)", "note": "Inconclusive results are not listed. Calls of active or inactive are those of the source. The call rests on the fitted dose curve; in most records, active means well fitted curve in the direction sought with a large enough effect; inconclusive means small, poorly fitted or top-dose-only effect, or another doubt; inactive means no such curve, though single readings can be large or run the other way.", "data": [{"target": "Calcium and integrin-binding protein 1 (Homo sapiens) (UniProt Q99828)", "sequence (Q99828 whole entry, looked up)": "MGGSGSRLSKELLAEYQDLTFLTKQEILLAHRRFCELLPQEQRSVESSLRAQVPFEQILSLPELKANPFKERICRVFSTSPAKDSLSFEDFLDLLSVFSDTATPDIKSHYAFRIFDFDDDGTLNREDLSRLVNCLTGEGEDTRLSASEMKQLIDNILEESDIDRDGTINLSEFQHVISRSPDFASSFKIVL", "test": "Validation qHTS for Identification of Calcium Integrin Binding protein 1 (CIB1) Competitor (AID 1508618)", "conditions": "CIB1-GST / FITC-alphaIIb peptide fluorescence polarization; series mostly up to 114 µM", "text": "Assay Provider: Ulhas P. Naik, PhD\nSidney Kimmel Medical College\nThomas Jefferson University, Philadelphia, PA\nPrimary function of platelets is to maintain hemostasis. At the site of vascular injury, platelets adhere to adhesive proteins such as collagen and von Willebrand factor. Adherent platelets are activated and generate soluble platelet agonists such as thrombin, ADP and thromboxane A2. Following exposure of circulating platelets to these agonists, results in platelet shape change, granule secretion and activation of platelet integrin alphaIIb-beta3. Ligand binding to activated integrin alphaIIb-beta3 triggers outside-in signaling, leading to platelet aggregation, stabilization of platelet plug, and clot retraction. Upon atherosclerotic plaque rupture also causes platelet plug formation, which underlies a number of cardiovascular diseases such as myocardial infraction and stroke. A number of anti-platelet drugs such as aspirin, clopidogrel, prasugrel, vorapaxar, and eptifibatide are currently available to prevent the thrombotic complications. However, these anti-platelet agents have several limitations including inherent variability in individual responses, developing resistance, and serious bleeding side effects. For these reasons they are not suitable for long-term protection. Based on the experiences with current anti-platelet drugs, it appears that the most useful therapeutic approach is to intersect the secondary responses such as integrin outside-in signaling or recruitment of platelets by TxA2 and secreted ADP. Compounds, which can largely preserve the primary hemostatic function of platelets but inhibit secondary response will be most desired therapeutic agents for treatment of cardiovascular disease.\nCIB1 is a calcium integrin binding protein, which specifically interact with the alphaIIb subunit of integrin alphaIIb-beta3. Binding of CIB1 to alphaIIb regulates the outside-in signaling in platelets, which is needed for thrombus stabilization and thrombus growth. […] Therefore, we propose that discovery of a small molecule that can prevent the association of CIB1 and alphaIIb-beta3 will be a potential anti-platelet agent that can block the thrombus formation without undue effect on hemostasis.\nTo develop fluorescence polarization (FP) assay using fluorescently labeled alphaIIb peptide and CIB1 protein. Using FP assay characterize the binding affinity, competitive inhibition, and acceptable Z factor (0.5 to1) in order to perform the HTS to identify small molecule compound that can prevent CIB1 binding to platelet integrin alphaIIbbeta3. This assay is screened against the NCATS LOPAC library to validate the amenability of the assay to qHTS.\n[1] Naik MU, Nigam A, Manrai P, et al. CIB1 deficiency results in impaired thrombosis: the potential role of CIB1 in outside-in signaling through integrin alpha IIb beta 3. J Thromb Haemost. 2009;7(11):1906-1914. doi:10.1111/j.1538-7836.2009.03581.\nSEQUENCE No. (1, 2, 3, etc.); […] (e.g., Cells, Incubation, Reagent, etc.); VALUE and DESCRIPTION.\n1; Reagent; 3 uL; Protein or buffer (4/3x)\n2; Compound; 46 nL; Control inhibitor / compound library\n3; Time; 15 min; Room temperature incubation\n4; Reagent; 1 uL; Fluorescent labeled peptide (4x)\n5; Time; 1000 rpm; Centrifuge\n6; Time; 15 min; Room temperature incubation\n7; Detection; Ex 480/ Em 540; ViewLux Fluorescence Read\nNOTES (numbers refer to sequence above)\n1; Protein Mixture: C1B1-GST (final concentrations of 1 uM). Buffer composition: 5 mM HEPES pH 7.4, 125 mM NaCl, 5 mM CaCl2, 0.01% Tween20.\n2; Control Inhibitor: unlabeled peptide (final concentration range 17.4 nM to 572 uM). Compound Library final concentration range 18.3 nM to 114 uM.\n3; Room temperature incubation.\n4; Fluorescent Labeled Peptide: FITC-aIIb (final concentration of 100 nM). Sequence of alphaIIb peptide: Acetyl-[…]-FITC (purity is 95.83%).\n6; Room temperature incubation.\n[…]", "values": [{"smiles": "NC(N)=NCCCCN=C(N)N", "outcome": "inactive"}, {"smiles": "CC(C)N(CCC(=O)c1ccc2ccccc2c1)Cc1ccccc1", "outcome": "inactive"}, {"smiles": "O=[N+]([O-])c1ccc(-c2nc(-c3ccc(F)cc3)c(-c3ccncc3)[nH]2)cc1", "outcome": "inactive"}, {"smiles": "COC(=O)C1=CO[C@@H](O)[C@@H]2C(CO)=CC[C@H]12", "outcome": "inactive"}, {"smiles": "N[C@@H](Cn1ccc(=O)c(O)c1)C(=O)O", "outcome": "inactive"}, {"smiles": "Brc1ccc([C@H]2CN3CCSC3=N2)cc1", "outcome": "inactive"}, {"smiles": "COc1ccccc1N1CCN(CCN2C(=O)CC3(CCCC3)CC2=O)CC1", "outcome": "inactive"}, {"smiles": "Nc1ncnc2n[nH]c(Nc3ccc(F)cc3)c12", "outcome": "inactive"}, {"smiles": "COc1cccc2c1[C@@H]1CN(CCCCn3c(=O)[nH]c4c(sc5ncc(-c6ccccc6)nc54)c3=O)C[C@@H]1CO2", "outcome": "inactive"}, {"smiles": "C[N+](C)(C)CCO", "outcome": "inactive"}, {"smiles": "CCN(CC)CCNC(=O)c1ccc(NS(C)(=O)=O)cc1", "outcome": "inactive"}, {"smiles": "Cn1cnc2c(NCc3ccccc3)nc(NCCO)nc21", "outcome": "inactive"}, {"smiles": "CN(C)c1cc2c(Nc3ccc4c(cnn4Cc4ccccc4)c3)ncnc2cn1", "outcome": "inactive"}, {"smiles": "Cc1nn(-c2ccccc2)c(C)c1/C=N/N1CCN(Cc2ccccc2)CC1", "outcome": "inactive"}, {"smiles": "Clc1ccc2c(c1)N=C(N1CCNCC1)c1ccccc1N2", "outcome": "inactive"}]}]}
